Among all 5,500 compounds or so, about 2,000 (36%) were called active. Inconclusive results (about 18%) are left out. Rule as the data show it: active = normalized growth mostly below about 0.91 (no sharp cut-off); inconclusive = no clear call, values can overlap the other calls; inactive = mostly above about 0.92. The list shows a part of the results.
Assay: chemical genetic growth profiling, strain panel (AID 1159580);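 also: tested at 20 µM; growth read once vehicle control cultures reached saturation at 30 °C; 1 = growth at the plate median or of vehicle wells; lower values mean less growth of the strain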
Conditions: growth OD

Measured: normalized growth

CCN(CC)CCNc1ccc(CO)c2sc3ccccc3c(=O)c12
inactive: S. cerevisiae deletion strains, locus YJR075W, strain HOC1, active compounds read low 0.979 | S. cerevisiae deletion strains, locus YKL009W, strain mrt4, active compounds read low 0.993 | S. cerevisiae deletion strains, locus YKL068W, active compounds read low 1 | S. cerevisiae deletion strains, locus YKL085W, strain MDH1 (second series), active compounds read low 0.996 | S. cerevisiae deletion strains, locus YKL085W, strain MDH1, active compounds read low 0.996 | S. cerevisiae deletion strains, locus YKL160W, strain elf1, active compounds read low 1.01 | S. cerevisiae deletion strains, locus YKL190W, strain CNB1, active compounds read low 1 | S. cerevisiae deletion strains, locus YKR001C, strain vps1, active compounds read low 1 | S. cerevisiae deletion strains, locus YKR026C, strain gcn3, active compounds read low 1.02 | S. cerevisiae deletion strains, locus YKR091W, strain srl3, active compounds read low 1.01 | S. cerevisiae deletion strains, locus YLL001W, strain dnm1, active compounds read low 1.01 | S. cerevisiae deletion strains, locus YLL026W, active compounds read low 1.01 | S. cerevisiae deletion strains, locus YLL041C, strain sdh2, active compounds read low 0.991 | S. cerevisiae deletion strains, locus YLR027C, strain aat2, active compounds read low 1.01 | S. cerevisiae deletion strains, locus YLR039C, strain RIC1, active compounds read low 1.01 | S. cerevisiae deletion strains, locus YLR058C, strain SHM2, active compounds read low 0.998 | S. cerevisiae deletion strains, locus YLR102C, strain apc9, active compounds read low 1.02 | S. cerevisiae deletion strains, locus YLR113W, strain HOG1, active compounds read low 1.05 | S. cerevisiae deletion strains, locus YLR221C, strain rsa3, active compounds read low 1.01 | S. cerevisiae deletion strains, locus YLR258W, strain gsy2, active compounds read low 1.01 | S. cerevisiae deletion strains, locus YLR262C, strain YPT6 (second series), active compounds read low 1 | S. cerevisiae deletion strains, locus YLR262C, strain YPT6, active compounds read low 1.01 | S. cerevisiae deletion strains, locus YLR268W, strain sec22, active compounds read low 0.947 | S. cerevisiae deletion strains, locus YLR320W, strain mms22, active compounds read low 1.01 | S. cerevisiae deletion strains, locus YLR330W, strain CHS5, active compounds read low 1.01 | S. cerevisiae deletion strains, locus YLR342W, strain FKS1 (second series), active compounds read low 0.938 | S. cerevisiae deletion strains, locus YLR342W, strain FKS1, active compounds read low 1 | S. cerevisiae deletion strains, locus YLR357W, strain rsc2, active compounds read low 1.04 | S. cerevisiae deletion strains, locus YLR370C, strain arc18, active compounds read low 1.01 | S. cerevisiae deletion strains, locus YLR371W, strain rom2, active compounds read low 1.01 | S. cerevisiae deletion strains, locus YLR384C, strain iki3, active compounds read low 1.01 | S. cerevisiae deletion strains, locus YLR418C, strain cdc73, active compounds read low 0.919 | S. cerevisiae deletion strains, locus YML016C, strain PPZ1, active compounds read low 0.996 | S. cerevisiae deletion strains, locus YML032C, strain rad52, active compounds read low 0.948 | S. cerevisiae deletion strains, locus YML120C, strain ndi1, active compounds read low 1.02 | S. cerevisiae deletion strains, locus YML124C, strain tub3, active compounds read low 1.01 | S. cerevisiae deletion strains, locus YMR058W, strain fet3, active compounds read low 0.998 | S. cerevisiae deletion strains, locus YMR078C, strain ctf18, active compounds read low 1.01 | S. cerevisiae deletion strains, locus YMR125W, strain sto1, active compounds read low 1 | S. cerevisiae deletion strains, locus YMR129W, active compounds read low 1 | S. cerevisiae deletion strains, locus YMR205C, strain PFK2, active compounds read low 0.997 | S. cerevisiae deletion strains, locus YMR223W, strain ubp8, active compounds read low 0.994 | S. cerevisiae deletion strains, locus YMR231W, strain pep5, active compounds read low 1.01 | S. cerevisiae deletion strains, locus YMR263W, strain SAP30, active compounds read low 0.985 | S. cerevisiae deletion strains, locus YMR307W, strain GAS1, active compounds read low 1.01 | S. cerevisiae deletion strains, locus YNL067W, strain RPL9B, active compounds read low 0.973 | S. cerevisiae deletion strains, locus YNL071W, strain lat1, active compounds read low 1.01 | S. cerevisiae deletion strains, locus YNL128W, strain TEP1, active compounds read low 0.992 | S. cerevisiae deletion strains, locus YNL153C, strain GIM3, active compounds read low 0.962 | S. cerevisiae deletion strains, locus YNL183C, strain NPR1, active compounds read low 0.952 | S. cerevisiae deletion strains, locus YNL209W, strain ssb2, active compounds read low 1.02 | S. cerevisiae deletion strains, locus YNL233W, strain BNI4, active compounds read low 0.955 | S. cerevisiae deletion strains, locus YNL248C, strain rpa49, active compounds read low 1 | S. cerevisiae deletion strains, locus YNL250W, strain rad50, active compounds read low 1 | S. cerevisiae deletion strains, locus YNL271C, strain bni1, active compounds read low 1.01 | S. cerevisiae deletion strains, locus YNL298W, strain CLA4, active compounds read low 1.01 | S. cerevisiae deletion strains, locus YNL307C, strain MCK1, active compounds read low 0.962 | S. cerevisiae deletion strains, locus YNL322C, strain KRE1 (second series), active compounds read low 1.01 | S. cerevisiae deletion strains, locus YNL322C, strain KRE1, active compounds read low 1.01 | S. cerevisiae deletion strains, locus YNR049C, strain mso1, active compounds read low 1.01 | S. cerevisiae deletion strains, locus YNR052C, strain pop2, active compounds read low 1.01 | S. cerevisiae deletion strains, locus YOL006C, strain TOP1, active compounds read low 0.883 | S. cerevisiae deletion strains, locus YOL012C, strain htz1 0.879 | S. cerevisiae deletion strains, locus YOL147C, strain pex11, active compounds read low 1.02 | S. cerevisiae deletion strains, locus YOR001W, strain rrp6, active compounds read low 1 | S. cerevisiae deletion strains, locus YOR061W, strain CKA2, active compounds read low 1 | S. cerevisiae deletion strains, locus YOR069W, strain VPS5, active compounds read low 0.993 | S. cerevisiae deletion strains, locus YOR070C, strain gyp1, active compounds read low 1 | S. cerevisiae deletion strains, locus YOR080W, strain dia2, active compounds read low 1.01 | S. cerevisiae deletion strains, locus YOR083W, strain WHI5, active compounds read low 1 | S. cerevisiae deletion strains, locus YOR106W, strain vam3, active compounds read low 1.02 | S. cerevisiae deletion strains, locus YOR136W, strain idh2, active compounds read low 1.01 | S. cerevisiae deletion strains, locus YOR144C, strain elg1, active compounds read low 1 | S. cerevisiae deletion strains, locus YOR184W, strain ser1, active compounds read low 0.995 | S. cerevisiae deletion strains, locus YOR231W, strain MKK1, active compounds read low 1.04 | S. cerevisiae deletion strains, locus YOR265W, strain rbl2, active compounds read low 1 | S. cerevisiae deletion strains, locus YOR270C, strain vph1, active compounds read low 0.976 | S. cerevisiae deletion strains, locus YOR290C, strain snf2, active compounds read low 1.01 | S. cerevisiae deletion strains, locus YOR316C, strain cot1, active compounds read low 1.01 | S. cerevisiae deletion strains, locus YPL051W, strain arl3, active compounds read low 0.997 | S. cerevisiae deletion strains, locus YPL055C, strain LGE1, active compounds read low 0.954 | S. cerevisiae deletion strains, locus YPL078C, strain atp4, active compounds read low 1.01 | S. cerevisiae deletion strains, locus YPL106C, strain sse1, active compounds read low 1.02 | S. cerevisiae deletion strains, locus YPL240C, strain hsp82, active compounds read low 1.01 | S. cerevisiae deletion strains, locus YPL241C, strain CIN2, active compounds read low 1.02 | S. cerevisiae deletion strains, locus YPL256C, strain CLN2, active compounds read low 1.01 | S. cerevisiae deletion strains, locus YPR119W, strain clb2, active compounds read low 1.02 | S. cerevisiae deletion strains, locus YPR141C, strain kar3, active compounds read low 1.02 | S. cerevisiae deletion strains, locus YPR163C, strain tif3, active compounds read low 0.996 | S. cerevisiae deletion strains, locus YPR167C, strain met16, active compounds read low 1.01 | S. cerevisiae deletion strains, strain wtn01, active compounds read low 0.988 | S. cerevisiae strains, strain wild type, active compounds read low 1.01
